Screening data (PubChem BioAssay)
HPGD block: inhibitors of human 15-hydroxyprostaglandin dehydrogenase (HPGD) | P15428 | purified HPGD, NADH fluorescence kinetic, PGE2 substrate | hit rate 4.3% among 150,000 | Potency, µM, for the others: top-dose activity change, negative = inhibition, hits mostly inhibitors; active = well fitted inhibition curve with a large enough effect, not every such curve was filed as active; inconclusive = small, poorly fitted or top-dose-only effect, or another doubt; inactive = no such curve, though single readings can be large or run the other way; also: potency is read from the fitted curve at half-maximal effect; % is scaled to controls: 0 for no effect and ±100 for the full control effect
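20 nM HPGD preincubated 15 min at room temperature with compound in 50 mM Tris-HCl pH 8, 0.01% Tween 20. Started with 1 mM NAD+ and 30 uM prostaglandin E2; NADH fluorescence (360/450 nm) read 5 times over 30-s intervals, last minus first.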
ALDH1A1 block: blocks purified human ALDH1A1 activity | hit rate 7.3% among 220,000 | Purified ALDH1A1, NADH fluorescence, propionaldehyde substrate | Potency, µM (doses to about 75.3 µM), for inactives: top-dose activity, negative = inhibition, hits mostly inhibitors; active = well fitted inhibition curve with a large enough effect, not every such curve was filed as active; inconclusive = small, poorly fitted or top-dose-only effect, or another doubt; inactive = no such curve, though single readings can be large or run the other way;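 also: potency is read from the fitted curve at half-maximal effect; plate controls were no enzyme wells and a reference inhibitor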
Target sequence (P00352 whole entry, looked up): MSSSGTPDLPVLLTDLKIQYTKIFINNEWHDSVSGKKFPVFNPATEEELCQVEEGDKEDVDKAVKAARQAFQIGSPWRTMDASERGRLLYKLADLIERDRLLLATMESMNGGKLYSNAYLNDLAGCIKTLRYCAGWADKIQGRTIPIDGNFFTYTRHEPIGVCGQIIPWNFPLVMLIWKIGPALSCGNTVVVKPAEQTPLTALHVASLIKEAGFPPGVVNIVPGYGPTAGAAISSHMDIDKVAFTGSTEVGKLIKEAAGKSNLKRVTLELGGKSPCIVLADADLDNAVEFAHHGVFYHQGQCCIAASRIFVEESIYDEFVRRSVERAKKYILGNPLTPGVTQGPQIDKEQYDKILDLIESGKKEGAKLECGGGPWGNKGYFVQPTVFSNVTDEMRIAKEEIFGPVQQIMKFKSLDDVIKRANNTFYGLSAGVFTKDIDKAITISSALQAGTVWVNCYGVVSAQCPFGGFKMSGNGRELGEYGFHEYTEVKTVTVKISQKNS
IMPase Li inh: IMPase inhibition in cells with lithium potentiation; Potency, µM (highest dose often 59.4 µM), inactives show top-dose activity, negative = IMPase inhibition, actives largely listed as inhibitors; hit rate 0.35% among 210,000; CHO-M1 cells, IP1 TR-FRET (IP-One), carbachol + lithium; AID 1457;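 also: IP1 builds up when IMPase is blocked and the TR-FRET signal falls; potency is read from the fitted curve at half-maximal effect; plate controls were basal vehicle for no effect and high inhibitor control for full effect; nearly all actives have a fitted effect of over 50% in size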
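CHO cells stably expressing M1 receptor (2000/well, cultured 16–30 h) treated 30 min at 37C with compound plus low lithium. Cytosolic IP1 by TR-FRET (665/620 ratio and 620 channel) after 10 min lysis; AC50 by Hill fit.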
HttQ103 aggreg: mutant huntingtin aggregation inhibition; PC12 HttQ103-GFP aggregates, Acumen cytometry, 40 h; Potency, µM (series often up to 46.1 µM), for inactives: at the top dose activity change, negative = inhibition, most hits filed as inhibitors; hit rate 1.1% among 220,000; AID 1688; also: potency is read from the fitted curve at half-maximal effect; % is scaled to controls: 0 for no effect and ±100 for the full control effect; nearly all actives have a fitted effect of over 60% in size
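Quantitative HTS on tebufenozide-induced (100 nM) PC12 cells stably expressing polyQ103 Huntingtin exon 1–GFP. Reduction of bright GFP aggregates, detected by laser scanning cytometry after lysis, identified actives across the titration.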
HTT cytoprotect: Huntington cell model cytoprotection by ATP luminescence. Potency, µM (series often up to 56.4 µM), for inactives: cytoprotection (ATP increase), usual class: activators. AID 1471. hit rate 0.14% among 230,000. PC12 HTT-Q103 induced, cytoprotection, ATP luminescence, 40 h; also: potency is read from the fitted curve at half-maximal effect; % of control where 0% means no effect; nearly all actives have a fitted effect of over 45% in size
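Stable PC12 Q103-GFP cells in serum-supplemented, phenol red-free DMEM; induction by tebufenozide at 100 nM final; compound dose series; cell viability quantified luminescently from ATP.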
IMPase inh: membrane-permeable compound that blocks inositol monophosphatase; P97697; CHO-M1 cells, IP1 accumulation, HTRF TR-FRET ratio; inhibition (IP1 accumulation), % at 46.1 µM; 120,000 tested, under 10 active; AID 901; active = well fitted curve in the direction sought with a large enough effect in the signal ratio, not every such curve was filed as active; inconclusive = small, poorly fitted or top-dose-only effect, or a change in a side signal; inactive = no such curve, though single readings can be large or run the other way; the % refers to the signal ratio;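 also: cells stimulated with carbachol in lithium chloride buffer; plate controls were DMSO basal wells for no effect and reference inhibitor wells for full effect; higher means more IMPase inhibition seen as more IP1 and lower FRET ratio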
Target sequence (P97697 whole entry, looked up): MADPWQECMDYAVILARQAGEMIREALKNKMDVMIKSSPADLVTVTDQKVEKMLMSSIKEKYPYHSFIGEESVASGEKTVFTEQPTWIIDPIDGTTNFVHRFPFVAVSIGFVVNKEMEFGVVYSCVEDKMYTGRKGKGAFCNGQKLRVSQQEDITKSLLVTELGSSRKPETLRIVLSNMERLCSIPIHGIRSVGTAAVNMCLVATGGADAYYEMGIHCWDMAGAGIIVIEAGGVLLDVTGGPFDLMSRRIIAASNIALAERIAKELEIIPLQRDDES
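CHO-M1 cells (CHO stably expressing M1 receptor), compound up to 46 uM final, stimulated with carbachol (50 uM as added) in buffer with 50mM LiCl, pH 7.4, 30 min at 37C. Cytosolic IP1 read by TR-FRET; AC50 from Hill fits.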
* marks the source's active call; other numbers are inactive results; ? = inconclusive; / = not tested or not shown; [ ] = another dose, or the depositor's remark. A selection: hits, their analogues and other compounds. The true share with any hit is near 9.4%. Unless noted, calls follow the shape of the dose curve; as a rule, active = well fitted curve in the direction sought with a large enough effect; inconclusive = small, poorly fitted or top-dose-only effect, or another doubt; inactive = no such curve, though single readings can be large; an effect the other way counts as inactive or inconclusive.

SMILES	HPGD block	ALDH1A1 block	IMPase Li inh	HttQ103 aggreg	HTT cytoprotect	IMPase inh
CC(=O)C1=C(O)C(=O)N(c2ccc(Br)cn2)C1c1ccccc1F (centres undefined)	-29%	?	11µM*	-9%	-26%	-10
CCOC(=O)c1cc(OC(=O)c2ccc(C)cc2)n(-c2ccccc2)n1	/	/	/	/	/	-7
CC(C)(O)C(=O)O	-10%	?	-15%	/	-13%	/
C=CCOc1ccc(/C=N/O)cc1Cl	-19%	3%	2%	-8%	8%[10 µM]	/
CC(C)[C@@H](CC(=O)N[C@@H]1CCNC[C@H]1C(=O)N[C@H](CC(=O)N[C@@H](CCC(=O)O)CC(=O)O)Cc1ccccc1)NC(=O)C[C@H](Cc1ccccc1)NC(=O)[C@@H]1CNCC[C@H]1N	-9%	1%	28%	/	-41%	/
O=C(Nc1ccc2c(c1)OCCO2)C1CCN(C(=O)c2ccccc2)CC1	-4%	14µM*	-10%[38.3 µM]	1%	-14%	0
CS(=O)Cc1cc(Sc2ccccc2)nc(-c2cccnc2)n1 (centres undefined)	/	?	4%	6%	-24%	/
C=CCn1c(Cc2cccc3ccccc23)n[nH]c1=S	28µM*	-8%	19%	15%	21%[10 µM]	/
NCCC[C@@](N)(C(=O)O)C(F)F	/	/	/	/	-1%[1.9 µM]	-1
Cc1ccc(N2C(=O)C3C4C=CC(CNC(=S)Nc5ccc(F)cc5)(O4)C3C2=O)cc1 (centres undefined)	18µM*	0.4µM*	-2%	16%	13%[10 µM]	/
Cc1ccc(C)c(-n2nnnc2SCC(=O)NNC(=O)c2ccco2)c1	/	8.9µM*	-3%	4%[9.22 µM]	9%[10 µM]	/
CCOC(=O)c1cc(OC(=O)c2cc(OC)c(OC)c(OC)c2)n(-c2ccccc2)n1	/	/	/	/	/	-4
CCCC(O)(CCN1CCOCC1)c1ccc(Br)cc1 (centres undefined)	-8%	5µM*	43%[38.3 µM]	1%	-52%	16
COC(=O)/C=C/c1cc(O)ccc1O	/	28µM*	9%	/	-82%	/
CCOC(=O)CCC(=O)NCc1ccc2c(c1)cc(C)n2C	?	-7%	-4%[38.3 µM]	?	?	2
CC(=O)c1ccccc1OCCn1nnc(-c2ccc(C)cc2)n1	?	-2%	14%	20µM*	2%[10 µM]	1
O=C(Nc1ncc2c(n1)CC(c1ccccc1)CC2=O)c1ccco1 (centres undefined)	-13%	?	-3%	3%	19%[10 µM]	/
O=[N+]([O-])c1ccc(N2CCN(Cc3ccccc3)CC2)nc1	/	20µM*	31%	21%	-22%	/
O=C(O)C1CCN(C(=O)CSc2nc3ccccc3s2)CC1	/	-16%	-12%	-18%	-17%	/
O=[N+]([O-])c1ccc(N/N=C/c2ccc(O)c(O)c2O)c(S(=O)(=O)N2CCOCC2)c1	/	3.5µM*	17%	-15%	-32%	/
O=C(/C=C/c1ccccc1)Nc1cc(-c2nc3ccccc3o2)ccc1Cl	/	/	/	/	/	-2
O=C(c1cc(=O)c2ccccc2o1)N1CCCc2ccccc21	-16%	?	22%[38.3 µM]	-2%	0%	10
O=C1C2C=CC=CC2=NC(=S)N1CCN1CCC(=C(c2ccc(F)cc2)c2ccc(F)cc2)CC1 (centres undefined)	-23%	-5%	11%	/	/	/
O=CNCCCc1nc2ccccc2n1Cc1ccccc1	-6%	22µM*	1%[38.3 µM]	7%	-17%	0
O=C(O)CCS(=O)(=O)c1nc(-c2cccs2)cc(C(F)(F)F)n1	?	?	-3%[38.3 µM]	?	4%	-10
SMILES	HPGD block	ALDH1A1 block	IMPase Li inh	HttQ103 aggreg	HTT cytoprotect	IMPase inh
CN(C)c1ncc2nc(-c3cccs3)c(=O)n(C[C@H]3CCCO3)c2n1	/	?	8%	/	-2%	/
O=C(O)COc1ccc(C(=O)Cc2ccc3c(c2)OCCCO3)c(O)c1	?	22µM*	-10%[38.3 µM]	25%	-25%[10 µM]	3
CCN1CCN(c2nc3c(C)cccn3c(=O)c2/C=C(\C#N)S(=O)(=O)c2ccccc2)CC1	-12%	22µM*	-4%[38.3 µM]	?	-11%[10 µM]	-2
CC(C)C[C@@H](CC(=O)N[C@@H](CCCN)CC(=O)N[C@@H]1CCNC[C@H]1C(=O)N[C@H](CC(=O)N[C@@H](CCC(=O)O)CC(=O)O)Cc1ccccc1)NC(=O)[C@@H]1CCCC[C@H]1N	-3%	-12%	-11%	/	-4%	/
CCC1C(=O)N=C(SCC(=O)Nc2ccc(C(=O)OC)cc2)NC1=O (centres undefined)	14µM*	3%	18%[38.3 µM]	7%	-6%	8
O=C1c2ccccc2C(=O)N1CCSc1n[nH]c(=S)s1	?	2.2µM*	20%[38.3 µM]	5%	-14%	1
CCOC(=O)N/N=C(C)/C=C/c1ccco1	-16%	10µM*	18%	29%	6%[10 µM]	/
C=CC(C1=CC(=O)C(OC)=C(OC)C1=O)c1ccccc1 (centres undefined)	20µM*	0%	29%	/	/	/
CO[C@H]1C[C@@H]2CC[C@@H](C)[C@@](O)(O2)C(=O)C(=O)N2CCCC[C@H]2C(=O)O[C@H]([C@H](C)C[C@@H]2CC[C@@H](O)[C@H](OC)C2)CC(=O)[C@H](C)/C=C(\C)[C@@H](O)[C@@H](OC)C(=O)[C@H](C)C[C@H](C)/C=C/C=C/C=C/1C	/	/	/	-21%	-52%	/
O=S(O)O.O=S(O)O.[Co].[NH2-].[NH2-].[NH2-].[NH2-]	0%	0%[13.5 µM]	4%	/	2%[10 µM]	/
N#Cc1c(-n2ncnc2-c2ccc(Br)cc2)sc2c1CCCCC2	/	/	/	/	/	-11
C#CCCCO/N=C1/[C@H]2O[C@@H]2[C@@H](O)[C@H]2[C@H]1CCn1c(=O)n(-c3ccccc3)c(=O)n12	/	13%[13.5 µM]	/	/	-13%[10 µM]	/
CC(OC(=O)c1cccs1)C(=O)NCc1ccc2c(c1)OCO2 (centres undefined)	28µM*	4%	6%[38.3 µM]	6%	-26%	1
COc1ccc(S(=O)(=O)N2CCN(c3c(C)cccc3C)CC2)cc1OC	-16%	-8%	20%[38.3 µM]	?	10%	10
O=C(c1cc2cc([N+](=O)[O-])ccc2s1)N1CCCCC1	/	14µM*	-5%	-7%	-47%	/
O=Cc1ccc2oc3nc4n(c(=O)c3c(=O)c2c1)CCCS4	?	2.5µM*	25%[38.3 µM]	14%[9.22 µM]	7%	-6
O=C1CC(N2CCOCC2)C(=O)N1c1ccc2c(c1)OCO2 (centres undefined)	-9%	?	19%[38.3 µM]	-20%	19%[1.9 µM]	-2
CC(=O)OC1CC2C(C)(C)C(=O)[C@@H]3OC3[C@@]2(C)C2CC[C@]3(C)C(=CC(=O)OC3c3ccoc3)[C@]12C (some centres undefined)	-2%	-2%	0%	/	/	/
